Experimental findings from article PMC11995724, “Antibiotic target discovery by integrated phenotypic and activity-based profiling of electrophilic fragments” (Cell chemical biology, 2025) are described below.

The campaign covered roughly 3,200 compounds. About 110 (3.4%) showed an effect of 50% or more. Only a selection was taken, and strong results are over-represented in it overall.

The subject of this assay is T1, V. cholerae SAD30.
T1 construct: SAD30
Also noted: species or system S. aureus MSSA476 (TSB) or V. cholerae SAD30 (LB); 384-well bacterial growth screen at 25 uM, OD600 relative to DMSO control. As to conditions: relative growth, OD600, LB; 25 µM; inhibitor.
Turning to `CCn1cc(N2C(=O)C=CC2=O)cn1` [10-I21, 1-(1-ethyl-1H-pyrazol-4-yl)-2,5-dihydro-1H-pyrrole-2,5-dione], the “% of control remaining” value was 56.731%. With `O=C(CCl)Cc1c(Cl)cccc1Cl` [10-K15, 1-chloro-3-(2,6-dichlorophenyl)propan-2-one], the “% of control remaining” value worked out at 45.6653%.

Regarding `CC(c1ccccc1F)N1CCCC(NC(=O)CCl)C1=O` (stereo not shown) [5-I10, 2-chloro-N-{1-[1-(2-fluorophenyl)ethyl]-2-oxopiperidin-3-yl}acetamide], the “% of control remaining” value is reported as 94.4836%. The value for `O=C(O)c1csc(C(=O)CCl)c1` [10-E22, 5-(2-chloroacetyl)thiophene-3-carboxylic acid] was 102.864%; that for `COc1ccc(C2=NN(C(=O)CCl)C(c3ccc(F)cc3)C2)cc1` (stereo not drawn) [4-M20, 2-chloro-1-[5-(4-fluorophenyl)-3-(4-methoxyphenyl)-4,5-dihydro-1H-pyrazol-1-yl]ethan-1-one] was 100.927%; that for `CC1Cc2cc(C(=O)CCl)ccc2N1S(C)(=O)=O` (stereo not shown) [10-A04, 2-chloro-1-(1-methanesulfonyl-2-methyl-2,3-dihydro-1H-indol-5-yl)ethan-1-one] was 89.6162%.

As for `COc1ccccc1CN(C)C(=O)CCl` [6-C09, 2-chloro-N-[(2-methoxyphenyl)methyl]-N-methylacetamide], the “% of control remaining” value was determined as 89.7905%. As for `CCOc1ccc(-n2c(C)cc(C(=O)CCl)c2C)cc1` [10-K08, 2-chloro-1-[1-(4-ethoxyphenyl)-2,5-dimethyl-1H-pyrrol-3-yl]ethan-1-one], the “% of control remaining” value worked out at 98.9675%. Consider `COc1cc([N+](=O)[O-])ccc1NC(=O)CCl` [4-O07, 2-chloro-N-(2-methoxy-4-nitrophenyl)acetamide], for which the “% of control remaining” value was determined as 100.582%. For `O=C(CCl)Nc1cccc(S(=O)(=O)N2CCOCC2)c1` [4-P08, 2-chloro-N-[3-(morpholine-4-sulfonyl)phenyl]acetamide], the “% of control remaining” value was 121.458%. As to `COc1ccc(C=C(C#N)C(=O)Nc2ccccc2)cc1` [8-A05, 2-cyano-3-(4-methoxyphenyl)-N-phenylprop-2-enamide], the “% of control remaining” value was found to be 91.9782%. Regarding `Cc1ccc(SCCNC(=O)CCl)cc1` [4-K21, 2-chloro-N-{2-[(4-methylphenyl)sulfanyl]ethyl}acetamide], the “% of control remaining” value is reported as 111.279%. `O=C(CCl)N1CCCCc2ccc([N+](=O)[O-])cc21` [5-I18, 2-chloro-1-(8-nitro-2,3,4,5-tetrahydro-1H-1-benzazepin-1-yl)ethan-1-one]: the “% of control remaining” value is 94.3154%. The value for `CS(=O)(=O)N1CCCc2cc(C(=O)CCl)ccc21` [10-H19, 2-chloro-1-(1-methanesulfonyl-1,2,3,4-tetrahydroquinolin-6-yl)ethan-1-one] was 22.9106%; that for `O=C(CCl)NCCc1c(F)cccc1F` [5-F20, 2-chloro-N-[2-(2,6-difluorophenyl)ethyl]acetamide] was 99.5272%. Consider `O=C1C=CC(=O)N1c1cccc([N+](=O)[O-])c1` [10-P15, 1-(3-nitrophenyl)-2,5-dihydro-1H-pyrrole-2,5-dione], for which the “% of control remaining” value is given as 35.6906%. For the molecule `COc1cc(OC)c(C(=O)CCl)c(OC)c1` [10-L04, 2-chloro-1-(2,4,6-trimethoxyphenyl)ethan-1-one], the “% of control remaining” value is reported as 98.344%. To `O=C(CCl)c1cc2c3c(c1)CC(=O)N3CCC2` [10-G16, 6-(2-chloroacetyl)-1-azatricyclo[6.3.1.0,4,12]dodeca-4(12),5,7-trien-2-one] belongs 27.7421%.

With `O=C1C=CC(=O)N1c1ccccc1Sc1ccc(Cl)cc1` [10-A03, 1-{2-[(4-chlorophenyl)sulfanyl]phenyl}-2,5-dihydro-1H-pyrrole-2,5-dione], the “% of control remaining” value came out at 28.6772%. The value for `C=CC(=O)N1CCC(C(=O)NCc2ccoc2C)CC1` [1-E14, N-[(2-methylfuran-3-yl)methyl]-1-(prop-2-enoyl)piperidine-4-carboxamide] was 89.0882%. As for `Cc1ccc(NC(=O)C(C)Cl)cc1S(=O)(=O)N1CCOCC1` (stereo not shown) [5-D22, 2-chloro-N-[4-methyl-3-(morpholine-4-sulfonyl)phenyl]propanamide], the “% of control remaining” value was found to be 107.429%.

Regarding `C=CC(=O)NCC1CNC(=O)c2ccccc21` (stereo not shown) [2-F17, N-[(1-oxo-1,2,3,4-tetrahydroisoquinolin-4-yl)methyl]prop-2-enamide], the “% of control remaining” value was 90.0415%.

As for `COc1ccccc1NC(=O)C(C)Cl` (stereo not drawn) [5-L20, 2-chloro-N-(2-methoxyphenyl)propanamide], the “% of control remaining” value came out at 97.5097%. On to `CC(Cl)C(=O)NC(C)(C)c1ccc(F)cc1F` (stereo not shown) [6-E21, 2-chloro-N-[2-(2,4-difluorophenyl)propan-2-yl]propanamide], for which the “% of control remaining” value was 92.9756%.

As for `CSc1ccccc1NC(=O)CCl` [4-E11, 2-chloro-N-[2-(methylsulfanyl)phenyl]acetamide], the “% of control remaining” value came out at 92.3011%.

For `C=CC(=O)N1CCOCC1c1noc(C)n1` (stereo not shown) [3-O11, 1-[3-(5-methyl-1,2,4-oxadiazol-3-yl)morpholin-4-yl]prop-2-en-1-one], the “% of control remaining” value is reported as 103.029%. For `N#Cc1ccc(OC2CN(C(=O)CCl)C2)cc1` [5-K07, 4-{[1-(2-chloroacetyl)azetidin-3-yl]oxy}benzonitrile], the “% of control remaining” value worked out at 141.893%. The value for `C=CC(=O)N1CCC(C(=O)N2CCC[C@H]2c2ncn[nH]2)CC1` [2-D12, 1-{4-[(2S)-2-(1H-1,2,4-triazol-5-yl)pyrrolidine-1-carbonyl]piperidin-1-yl}prop-2-en-1-one] was 91.1223%; that for `O=C(CCl)COc1ccc(Cl)cc1` [10-M17, 1-chloro-3-(4-chlorophenoxy)propan-2-one] was 11.6891%; that for `COc1cc(Cl)c(C)cc1NC(=O)C(C#N)=CC=Cc1ccccc1` [8-A21, N-(4-chloro-2-methoxy-5-methylphenyl)-2-cyano-5-phenylpenta-2,4-dienamide] was 93.0659%. On to `Cc1cc(CO[C@H]2CC[C@H](NC(=O)CCl)CC2)on1` [6-K19, 2-chloro-N-[(1r,4r)-4-[(3-methyl-1,2-oxazol-5-yl)methoxy]cyclohexyl]acetamide], for which the “% of control remaining” value is reported as 92.9756%.

Take `CC(C#N)CSc1ccccc1NC(=O)CCl` (stereo not shown) [6-K16, 2-chloro-N-{2-[(2-cyano-2-methylethyl)sulfanyl]phenyl}acetamide]: the “% of control remaining” value is recorded as 86.757%. Take `CC(Cl)C(=O)N[C@H]1C[C@H](C)S(=O)(=O)c2sccc21` (stereo partly drawn) [6-B22, 2-chloro-N-[(2S,4S)-2-methyl-1,1-dioxo-2H,3H,4H-1lambda6-thieno[2,3-b]thiopyran-4-yl]propanamide]: the “% of control remaining” value came to 103.289%. As to `C=CC(=O)N(CCO)c1ccc(C(=O)O)cc1` [1-M10, 4-[N-(2-hydroxyethyl)prop-2-enamido]benzoic acid], the “% of control remaining” value was found to be 88.6398%. In the case of `Cc1ccc(NC(=O)N2CCSSCC2)c(C)c1` [10-F11, N-(2,4-dimethylphenyl)-1,2,5-dithiazepane-5-carboxamide], the “% of control remaining” value amounted to 95.0711%. On to `C=CC(=O)Nc1cc(NC(=O)C2(OC)CCOC2)ccc1F` (stereo not shown) [3-D05, N-[4-fluoro-3-(prop-2-enamido)phenyl]-3-methoxyoxolane-3-carboxamide], for which the “% of control remaining” value stood at 99.5001%.

`CN(c1ccc(C(=O)CCl)cc1)S(C)(=O)=O` [10-F19, N-[4-(2-chloroacetyl)phenyl]-N-methylmethanesulfonamide]: the “% of control remaining” value worked out at 14.0269%.

For the molecule `COc1ccc(CCN2C(=O)C=CC2=O)cc1OC` [10-H07, 1-[2-(3,4-dimethoxyphenyl)ethyl]-2,5-dihydro-1H-pyrrole-2,5-dione], the “% of control remaining” value is recorded as 98.344%. To `CC(Cl)C(=O)Nc1cc([N+](=O)[O-])ccc1Cl` (stereo not drawn) [6-I14, 2-chloro-N-(2-chloro-5-nitrophenyl)propanamide] belongs 87.6671%; to `COc1ccc(Cl)cc1N1C(=O)C=CC1=O` [10-K10, 1-(5-chloro-2-methoxyphenyl)-2,5-dihydro-1H-pyrrole-2,5-dione], 24.1574%; to `COc1cc([N+](=O)[O-])ccc1N1C(=O)C=CC1=O` [10-H13, 1-(2-methoxy-4-nitrophenyl)-2,5-dihydro-1H-pyrrole-2,5-dione], 24.625%. Turning to `O=C(CCl)N1CCN(S(=O)(=O)c2cccc([N+](=O)[O-])c2)CC1` [4-C19, 2-chloro-1-[4-(3-nitrobenzenesulfonyl)piperazin-1-yl]ethan-1-one], the “% of control remaining” value turned out to be 91.0934%. With `CC(C)N(Cc1ccc(N(C)C)cc1)C(=O)CCl` [5-E06, 2-chloro-N-{[4-(dimethylamino)phenyl]methyl}-N-(propan-2-yl)acetamide], the “% of control remaining” value came out at 100.2%. Consider `C=CC(=O)NCc1ccc2oc(=O)n(C)c2c1` [2-L15, N-[(3-methyl-2-oxo-2,3-dihydro-1,3-benzoxazol-5-yl)methyl]prop-2-enamide], for which the “% of control remaining” value is reported as 88.6519%. Consider `C=CC(=O)NCC(c1c(F)cccc1F)N1CC(C)OC(C)C1` (stereo not drawn) [1-I13, N-[2-(2,6-difluorophenyl)-2-(2,6-dimethylmorpholin-4-yl)ethyl]prop-2-enamide], for which the “% of control remaining” value worked out at 82.5112%. To `CC(Cl)C(=O)Nc1ccccc1Sc1ccccc1` (stereo not shown) [6-H10, 2-chloro-N-[2-(phenylsulfanyl)phenyl]propanamide] belongs 56.4224%.
